# In the library only some 12% were active in any assay of this set; here they are far more common.
# AMA1 RON2 block: AMA1-RON2 (P. falciparum) interaction inhibition; AlphaScreen AMA1-biotinylated RON2 peptide binding; Potency, µM (highest dose often 58.2 µM), usual class: inhibitors; hit rate 0.2% among 360,000; note: nearly all actives have a fitted effect of over 45% in size
#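 AMA1 (3D7) with his tag at 25 nM final met compounds first, then biotinylated RON2 peptide at 25 nM; detection used donor plus acceptor beads, 10 µg/mL apiece, read by AlphaScreen after 30 min at room temperature.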
# HCV inhibitor: blocks hepatitis C virus; Potency, µM (titrated, usually from 41.8 µM), hits mostly inhibitors; Huh7.5.1 HCVcc-Cre infection, luciferase reporter, 44 h; hit rate 3.4% among 340,000
#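 Cells seeded at 1,000/well and cultured 4 h, then compounds added followed by HCVcc-Cre virus (~0.5 moi). After 44 h further culture, luciferase substrate was added, plates held 15 min at room temperature, and luminescence read for 15 sec.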
# NS1 inh: blocks influenza NS1 protein function; Potency, µM (highest dose often 46.1 µM); hit rate 0.4% among 270,000; calls by dose curve; note: actives are rising curves; nearly all actives have a fitted effect of over 50% in size
#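 Compounds were scored for reversing the slow growth caused by influenza A NS1 in S. cerevisiae, measured by optical density at 600 nm. Assay medium contained 2% galactose at pH 6.0; NS1-free yeast of the same strain were the positive control.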
# Pf growth 48h: inhibits P. falciparum growth in the first generation, 48 h; P. falciparum luciferase growth in erythrocytes, 48 h; Potency, µM (series often up to 28.7 µM), hits mostly inhibitors; hit rate 5.9% among 310,000
#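 Luciferase-expressing parasites in RBCs, 2% Hct / 0.1% parasitemia final; RPMI 1640 + 0.5% Albumax; 37 C, 5% CO2, one generation; luminescence read-out, lower signal = inhibition.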
# SARS PLP yeast: inhibitors of SARS-CoV papain-like protease in yeast | S. cerevisiae expressing SARS-CoV PLpro, growth rescue | Potency, µM (doses to about 32.9 µM), usual class: activators | hit rate 0.19% among 330,000 | AID 485353; calls by dose curve; note: nearly all actives have a fitted effect of over 55% in size
# Pf growth 96h: inhibits malaria parasite growth, 96 h; AID 504834; P. falciparum luciferase reporter growth, 96 h; hit rate 6.9% among 320,000; Potency, µM (top dose mostly 28.7 µM), hits mostly inhibitors
#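 P. falciparum expressing integrated firefly luciferase, in erythrocytes at 2% hematocrit, 0.05% parasitemia, incubated with compounds 96 h at 37 C, 5% CO2. Growth inhibition read as loss of luminescence; two-generation exposure targets delayed-death apicoplast inhibitors.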
# Numbers stand for hits; - = inactive; ? = inconclusive; . = no result shown; [ ] = another dose, or the depositor's remark. Unless noted, calls come from the whole dose curve; as a rule, active = well fitted curve in the direction sought with a large enough effect; inconclusive = small, poorly fitted or top-dose-only effect, or another doubt; inactive = no such curve, though single readings can be large; an effect the other way counts as inactive or inconclusive.
SMILES,AMA1 RON2 block,HCV inhibitor,NS1 inh,Pf growth 48h,SARS PLP yeast,Pf growth 96h
CCn1c(SCC(=O)Nc2ccc3c(c2)OCO3)nc2c1c(=O)n(C)c(=O)n2C,-,-,-,-,-,?
COc1ccc(C2CC3(CC(C)(C)NC(SC)=N3)Oc3cc(O)cc(C)c32)cc1 (stereo unspecified),-,13µM,-,?,-,-
COc1ccc(-n2nnnc2CNC(=O)c2c(-c3ccccc3Cl)noc2C)cc1,-,.,.,.,.,.
Cc1ccc2c(c1)[nH]c1c(N3CCN(Cc4ccccc4)CC3)ncnc12,-,3.16µM,-,0.522µM,-,?
CCC(C)NCCOCCOc1ccc(Cl)c2ccccc12 (stereo unspecified),-,?,-,?,-,-
CC(C)OC(=O)c1ccc2nc3ccccc3nc2c1,-,-,-,-,-,-
Cc1ccc(S(=O)(=O)/N=C(/Nc2cccc(C(=O)O)c2)c2ccccc2)cc1,-,-,-,-,-,-
Cc1cccc(NS(=O)(=O)c2ccc(C(=O)NCCCN3CCCC3=O)cc2)c1C,-,-,.,?,?,?
Cc1ccc(S(=O)(=O)N2CCCCC2)cc1C(=O)OC(C)C(=O)NCC1CCCCC1 (stereo unspecified),-,?,.,-,-,?
Cc1onc(-c2c(Cl)cccc2Cl)c1C(=O)N1CCN(c2ccccc2F)CC1,-,?,-,13.1µM,-,?
COc1ccc(S(=O)(=O)NCc2cc(-c3ccccc3Cl)no2)cc1,-,-,.,10.4µM,-,-
CN(Cc1ccccc1)C(=O)c1ccc(NC(=O)Cc2ccc(NC(=O)C3CCN(S(=O)(=O)c4cccc([N+](=O)[O-])c4)CC3)cc2)cc1,-,12.6µM,.,.,.,.
O=[N+]([O-])c1ccc(N2CCCCC2)cc1NCCOc1ccccc1,?,-,-,-,-,13.1µM
COCCNC(=O)C(c1ccc(C)cc1)N(C(=O)CCC(=O)Nc1ccccn1)c1ccc(C)cc1 (stereo unspecified),-,-,-,-,-,-
O=c1[nH]c2ccccc2cc1CN(CC1CCCO1)S(=O)(=O)c1ccc(Cl)cc1 (stereo unspecified),-,-,-,-,-,-
O=C1C(Cc2ccc(Br)cc2)SC(=Nc2ccccc2)N1c1ccccc1 (stereo unspecified),-,?,-,13µM,-,?
Cc1ccc(-c2cc(C(=O)Nc3ccc(S(=O)(=O)Nc4ncccn4)cc3)[nH]n2)c(O)c1C,-,-,-,?,-,9.28µM
Fc1ccc2[nH]c3c(N4CCN(C5CCCCC5)CC4)ncnc3c2c1,.,.,-,2.33µM,-,-
O=C(CN1CCCC1)N1c2ccccc2Sc2ccc(Cl)cc21,-,-,-,-,-,-
CNCc1cc(Br)c(OCC(=O)Nc2ccccc2OC)c(OC)c1,-,?,-,?,-,-
C#CCOc1nc2c(c(=O)n(C)c(=O)n2C)n1Cc1ccccc1,-,13µM,-,-,-,-
O=C1C(Cc2ccc(F)cc2)SC(=Nc2ccccc2)N1c1ccccc1 (stereo unspecified),-,-,-,10µM,-,?
Cc1ccc(CCNC(=O)CNC(=O)c2cccs2)cc1,-,-,.,-,-,-
CCOC(=O)c1ccc(NC(=O)CCc2nnc3ccc(N4CCCC4)nn23)cc1,-,-,?,-,-,-
O=C(C1CCC1)N1CCN(c2ccc(Cl)cc2)CC1,-,-,-,-,-,7.4µM
SMILES,AMA1 RON2 block,HCV inhibitor,NS1 inh,Pf growth 48h,SARS PLP yeast,Pf growth 96h
Cc1ccc(C)c(S(=O)(=O)NCC(=O)NCc2ccco2)c1,-,-,-,-,-,?
O=C(Nc1ccc([N+](=O)[O-])c(NC(=O)C2CCCO2)c1)C1CCCO1 (stereo unspecified),-[2.32 µM],-,-,-,-,?
CCOc1cc(OCC)cc(C(=O)NCc2ccco2)c1,-,-,-,-,-,?
O=C(OCc1ccccc1)N(CCCCN(CCCNCc1ccccc1)C(=O)OCc1ccccc1)CCCNCc1ccccc1,?,10µM,.,.,.,.
CCC(Cc1ccccc1)NC(=O)CCn1cccc1 (stereo unspecified),-,?,-,-,-,5.86µM
CCOc1ccc(C2CC(c3c(O)n(C)c(=O)n(C)c3=O)=NN2)cc1 (stereo unspecified),-,-,-,?,-,14.7µM
CCCCc1cc(=O)oc2cc(OCC(=O)N[C@@H](Cc3ccccc3)C(=O)O)ccc12,-,-,?,?,-,-
C=CCn1cccc(/C=C/C(=O)c2ccc(C(C)(C)C)cc2)c1=S,?,10µM,-,?,-,?
O=C(N/N=C/c1ccccn1)c1c[nH]c2ccccc12,-,-,-,-,-,?
C[C@H](CO)N1C[C@H](C)[C@H](CN(C)C(=O)Nc2cccc(Oc3ccccn3)c2)OCc2cnnn2CCCC1=O,-,.,.,.,.,.
CCC[n+]1c2ccccc2cc2ccccc21,-,?,-,.,-,?
C=C1C(=O)OC2C1CCC(C)C1(O)C=CC(=O)C21C (stereo unspecified),-,8.91µM,.,.,.,.
COc1ccc(CC(=O)NCC2CCCN(Cc3ccc(F)cc3F)C2)cc1 (stereo unspecified),-,-,-,-,-,?
CC[C@@H](C(=O)[C@@H](C)[C@@H](O)[C@H](C)CCc1ccc(C)c(O)c1C(=O)O)[C@H]1O[C@](CC)([C@H]2CC[C@](O)(CC)[C@H](C)O2)C[C@@H]1C,-,1.8µM,-,0.093µM,-,?
CCN1CCN(c2ccc(S(=O)(=O)N3CCCCC3)cc2NC(=O)c2cccc(Cl)c2)CC1,-,?,.,?,-,8.3µM
CCCc1cc2c(cc1NC(=O)c1ccco1)OCO2,-,-,-,-,-,?
Cc1[nH]c2ccc(Br)cc2c(=O)c1CN1CCCCCC1,-,-,-,10µM,-,-
Cc1nc2ccc(NC(=O)c3ccc(C)c(S(=O)(=O)N4CCOCC4)c3)cc2s1,-,10µM,.,?,-,?
Cc1ccccc1OC(C)C(=O)NCCCN1CCOCC1 (stereo unspecified),-,-,-,-,-,?
CCc1cc2c(=O)c(-c3cnn(-c4ccccc4)c3)c(C(F)(F)F)oc2c(CN(C)C)c1O,-,-,-,6.6µM,-,.
COc1cc(C(=O)N2CCN(c3cccc(C)c3C)CC2)cc(OC)c1OC,-,?,-,?,-,10µM
O=C(NCCc1c[nH]c2ccccc12)/C(=C\c1cccs1)NC(=O)c1ccccc1,-,-,-,?,-,14.7µM
CCOC(=O)c1nnn(-c2nonc2N)c1CS(=O)(=O)c1ccccc1,-,-,-,-,-,11.7µM
O=C(NC12CC3CC(CC(C3)C1)C2)c1ccc(N2CCNCC2)c([N+](=O)[O-])c1,-,?,-,5.22µM,-,?
Cc1[nH]nc(N=CC2=C(O)CC(C)(C)CC2=O)c1-c1ccccc1,-,?,-,-,-,-
NS(=O)(=O)c1ccc(S(=O)(=O)N(Cc2ccccc2F)CC2CCCO2)cc1 (stereo unspecified),-,-,-,?,-,13µM
Cc1ccccc1C(=O)Nc1c(C(=O)N(CCN(C)C)Cc2ccco2)oc2ccccc12,-,?,-,?,-,-
CCN(CC)C(=O)C1CCCN(Cc2ccc3ccccc3c2)C1 (stereo unspecified),-,-,-,-,-,13.1µM
CCc1cccc(CC)c1N(COC)C(=O)Cn1c(C(C)O)nc2ccccc21 (stereo unspecified),-,-,-,-,-,9.3µM

# High-throughput results (PubChem BioAssay)
